High-throughput results (PubChem)
hcGAS lum: blocks human cGAS activity. Q8N884. recombinant h-cGAS, ATP depletion, Kinase-Glo luminescence. inhibition, % at 12.5 µM. actives 0.081% (n = 290,000)
Target sequence (Q8N884 whole entry, looked up): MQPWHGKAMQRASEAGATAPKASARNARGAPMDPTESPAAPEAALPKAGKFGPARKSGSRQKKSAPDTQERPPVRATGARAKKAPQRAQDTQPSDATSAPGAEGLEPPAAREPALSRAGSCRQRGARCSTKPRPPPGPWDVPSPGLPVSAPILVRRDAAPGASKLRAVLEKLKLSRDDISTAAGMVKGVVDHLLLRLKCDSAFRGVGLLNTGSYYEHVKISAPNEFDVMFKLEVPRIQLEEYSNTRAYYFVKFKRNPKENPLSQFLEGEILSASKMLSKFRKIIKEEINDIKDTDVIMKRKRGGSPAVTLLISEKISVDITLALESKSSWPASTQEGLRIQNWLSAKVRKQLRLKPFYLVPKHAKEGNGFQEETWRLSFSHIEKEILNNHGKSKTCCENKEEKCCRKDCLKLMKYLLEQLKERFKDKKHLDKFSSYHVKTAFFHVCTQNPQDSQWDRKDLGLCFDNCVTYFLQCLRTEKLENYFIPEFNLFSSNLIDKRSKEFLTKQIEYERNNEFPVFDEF
mcGAS inh: blocks mouse cGAS activity; Q8C6L5; recombinant cGAS, Kinase-Glo ATP depletion luminescence; inhibition, % at 12.5 µM; actives 0.15% (n = 160,000); AID 1259399
NPYLR7 ag: mosquito NPYLR7 agonism | activation, % at 10 µM | HEK293T NPYLR7/Galpha15, GCaMP6s calcium fluorescence | actives 0.15% (n = 270,000); in the data active means activation above about 40%
Each line names hits and unclear results; the compound was inactive in the other large screens. Shown are actives, neighbours in structure and some others; about 0.24% of the full set was active somewhere. Unless noted, no stated cut-off is given here; in the data, active means inhibition above about 40%; inactive means the rest.

O=C1NC(=S)SC1=Cc1ccccc1Cl	hcGAS lum 56 (no result: mcGAS inh)
CN(CC1COc2ccccc2O1)C(=O)CN1C(=O)c2ccccc2S1(=O)=O (centres undefined)	none (no result: mcGAS inh)
Cc1nc(=O)c(-c2ccccc2)c(C)n1-c1ccccc1	none (no result: mcGAS inh)
O=C1NC(=S)SC1=Cc1ccc(F)c(F)c1	none
CC(C)NC(=O)CSCc1ccc(F)cc1Br	none (no result: mcGAS inh)
Cc1ccc(C(=O)Nc2ccc3c(c2)C(=O)c2ccccc2C3=O)cc1	none (no result: mcGAS inh)
COc1cc(S(=O)(=O)NCc2ccc3c(c2)OCO3)c(C)cc1Br	none (no result: mcGAS inh)
CCOC(=O)Cc1c(C)nc2ncnn2c1N1CCN(C(=O)c2ccccc2C(F)(F)F)CC1	none
CC(=O)Nc1cccc(-c2cc(C)cnc2-n2cnnc2)c1	none (no result: mcGAS inh)
CCN(CC)c1c(C)nc2ccc(C(=O)NCc3ccc(N(C)C)cc3)cn12	none
CCCCCCn1c2ccc(Br)cc2c2nc3ccccc3nc21	none (no result: mcGAS inh)
O=C(OCC1(O)C(Cl)C=CC(OC(=O)c2ccccc2)C1O)c1ccccc1 (centres undefined)	mcGAS inh 48
CCN1C(=O)/C(=C/c2ccc(N(C)C)cc2)SC1=S	none
COc1ccc(/C=C2\Oc3c(ccc4c3CN(C3CCS(=O)(=O)C3)CO4)C2=O)cc1 (centres undefined)	NPYLR7 ag 68
Cc1ccc(/C=C2\SC(=S)N(C(C(=O)O)C(C)C)C2=O)cc1 (centres undefined)	none
CCN=c1scc(-c2ccc(Br)s2)n1N=CC1CCCCC1	none
O=c1[nH]c2c(Br)c(Br)c(Cl)cc2o1	mcGAS inh 90
O=C(c1cccs1)N1CCN(c2nccc(-c3ccc4c(c3)OCO4)n2)CC1	none
Cc1ccccc1Nc1oc2c(c1-c1cccc(Cl)c1)c(=O)n(C)c(=O)n2C	none
Cc1ccc(-c2cc(Cn3nc(C(N)=O)ccc3=O)on2)cc1	none
CN1C(=CP(=O)(N(C)C)N(C)C)C(C)(C)c2ccccc21	none (no result: mcGAS inh)
Cc1ccc(OCCNC(=O)N2CCN(S(=O)(=O)c3ccccc3Cl)CC2)c(C)c1	NPYLR7 ag 46
COc1ccc(NC(=O)C2C=CCN2)cc1NC(=O)c1ccco1 (centres undefined)	NPYLR7 ag 64.3
COc1ccc(Br)cc1/C=C1/SC(=S)N(CC(=O)O)C1=O	none (no result: mcGAS inh)
C=CCCC(O)CN(Cc1c(C)nn(-c2ccccc2)c1Oc1cccc(OC)c1)CC(C)C (centres undefined)	none
N#C/C(=C/c1ccc(N2CCCCCC2)o1)c1ccc(F)cc1	NPYLR7 ag 88 (no result: mcGAS inh)
CCCNC(=O)C(NC(=O)CC(C)C)C1CCN(C(=O)c2cccc(Br)c2)CC1 (centres undefined)	none
O=C(c1cnc2cccnn12)N1C[C@H]2C[C@H](C1)[C@@H]1CCCC(=O)N1C2	none
CC(C)C(C(=O)O)N1C(=O)/C(=C/c2ccc(O)cc2)SC1=S (centres undefined)	NPYLR7 ag 68
COC(=O)c1ccc(C(=O)N(CCCN(C)C)c2nc3c(F)cc(F)cc3s2)cc1	none
C=CCN(CC(=O)N1CCc2sccc2C1c1ccc(OC)cc1)S(=O)(=O)c1cccc(C(F)(F)F)c1 (centres undefined)	none (no result: NPYLR7 ag)
COc1ccc(OC2CCN(C3CCCC3)CC2)c(C(=O)N(C)CCc2cnn(C)c2)c1	none (no result: mcGAS inh)
N#CC1C(=N)Oc2cc(O)ccc2C1c1cccs1 (centres undefined)	none
N#CC1C(=N)Oc2cc(N)ccc2C1c1ccc(Cl)cc1Cl (centres undefined)	none (no result: mcGAS inh)
Cc1cc(C)c2[nH]c(O)c(N=NC(=O)COc3cc(C(C)C)ccc3C)c2c1	none
O=C(CCl)Nc1cc([N+](=O)[O-])ccc1Cl	mcGAS inh 51.6
Cc1cccc(Cn2c(=O)c3c(nc4oc(C(C)(C)C)cn43)n(C)c2=O)c1	none
N#CC1C(=N)SC(=N)C(C#N)C1c1cc(Br)ccc1F (centres undefined)	mcGAS inh 57.4
N#C/C(=C\c1ccc(N2CCCCC2)s1)c1cccc(Cl)c1	none (no result: mcGAS inh)
CCCc1nc(N2CCN(c3ccccc3)C(=O)C2)c2cnn(C)c2n1	none
Cc1cc(Cl)ccc1NC(=O)c1nc(C)n2c1CCCC2	none (no result: mcGAS inh)
COc1ccc(N(C)S(=O)(=O)c2ccc(OC)c(N3CCN(C(=O)c4ccc(Cl)c(Cl)c4)CC3)c2)cc1	none
COc1cc(/C=C2\SC(=S)N(c3cccc(C(=O)O)c3)C2=O)ccc1O	NPYLR7 ag 52
CN1C(=CC=C2C(=O)Oc3ccccc3C2=O)C(C)(C)c2ccccc21	NPYLR7 ag 49 (no result: mcGAS inh)
Cc1cc(C)n(CCN(C(=O)c2cc3ccccc3oc2=O)c2nc3c(F)cc(F)cc3s2)n1	none
CC(C)c1ccc(S(=O)(=O)N=C2C=C(Cl)C(=O)c3ccccc32)cc1	none (no result: mcGAS inh)
